# The supplement of paper PMC10849652
# About 8,800 targets were measured; listed, in parts, are those with a hit and a random draw of the rest. About 0.5% of all pairs of compound and target were hits. Values without a mark were called inactive.
# What was measured:
# Assay in all cases: log2 fold change, soluble protein after heating vs DMSO (PISA); higher = thermal stabilisation; K562 lysate, 10 uM; active = over 0.2 and 3.5 SD of the protein, either way, in both replicates (recomputed)
# vemurafenib = compound: CCCS(=O)(=O)Nc1ccc(F)c(C(=O)c2c[nH]c3ncc(-c4ccc(Cl)cc4)cc23)c1F [vemurafenib]
# Summary of the method: (§1)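 A 30 min treatment with 10 μM compound was applied to crude K562 extract at 1 mg/mL protein in PBS pH 7.4 with 1 mM MgCl2. Heating for 3 min spanned 48°C-58°C, after which aliquots were pooled, adjusted to 0.5% NP-40 at 4°C and spun at 21,000xg for 90 min. TMTpro 16plex LC-MS/MS of the supernatant, with channel sums equalised, gave values recorded as log-two fold change in thermal stability against solvent controls, from duplicates.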
# [1] = compound: CCCS(=O)(=O)Nc1ccc(F)c(C(=O)c2c[nH]c3ncc(Cl)cc23)c1F
# Summary of the method: as §1
# barasertib = compound: CCN(CCCOc1ccc2c(Nc3cc(CC(=O)Nc4cccc(F)c4)[nH]n3)ncnc2c1)CCOP(=O)(O)O [barasertib]
# Summary of the method: as §1
# [2] = compound: CC[C@@H]1C(=O)N(C)c2cnc(Nc3ccc(C(=O)NC4CCN(C)CC4)cc3OC)nc2N1C1CCCC1
# Summary of the method: as §1
# volasertib = compound: CC[C@@H]1C(=O)N(C)c2cnc(Nc3ccc(C(=O)N[C@H]4CC[C@H](N5CCN(CC6CC6)CC5)CC4)cc3OC)nc2N1C(C)C [volasertib]
# Summary of the method: as §1
# [3] = compound: CCn1c(C(=O)N(C2CC2)C2CC2)cc2c3c(ncn3C)c(Nc3cc(C)n(C)n3)nc21
# Summary of the method: as §1
# [4] = compound: CCn1cc(-c2ccnc3[nH]c(-c4cccc(CN(C)C)c4)cc23)c(-c2ccc(NC(=O)N(C)C)cc2)n1
# Summary of the method: as §1
# [5] = compound: CN1CCC(CNc2ccc3ncc(-c4cccc(OC(F)(F)F)c4)n3n2)CC1
# Summary of the method: as §1
# saracatinib = compound: CN1CCN(CCOc2cc(OC3CCOCC3)c3c(Nc4c(Cl)ccc5c4OCO5)ncnc3c2)CC1 [saracatinib]
# Summary of the method: as §1
# sotrastaurin = compound: CN1CCN(c2nc(C3=C(c4c[nH]c5ccccc45)C(=O)NC3=O)c3ccccc3n2)CC1 [sotrastaurin]
# Summary of the method: as §1
# alvocidib = compound: CN1CC[C@H](c2c(O)cc(O)c3c(=O)cc(-c4ccccc4Cl)oc23)[C@H](O)C1 [alvocidib]
# Summary of the method: as §1
# Tubastatin A = compound: CN1CCc2c(c3ccccc3n2Cc2ccc(C(=O)NO)cc2)C1 [Tubastatin A]
# Summary of the method: as §1
# [6] = compound: CNC(=O)C1=CC=CC=C1NC2=NC(=NC=C2Cl)NC3=C(C=C(C=C3)N4CCOCC4)OC
# Summary of the method: as §1
# defactinib = compound: CNC(=O)c1ccc(Nc2ncc(C(F)(F)F)c(NCc3nccnc3N(C)S(C)(=O)=O)n2)cc1 [defactinib]
# Summary of the method: as §1
# [7] = compound: CNc1nc(-c2ccc3c(N)n[nH]c3c2)cc(N2C[C@@H](C(=O)NC3CCCCC3)CC[C@H]2C)n1
# Summary of the method: as §1
# encorafenib = compound: COC(=O)N[C@@H](C)CNc1nccc(-c2cn(C(C)C)nc2-c2cc(Cl)cc(NS(C)(=O)=O)c2F)n1 [encorafenib]
# Summary of the method: as §1
# [8] = compound: COC(=O)[C@H](CCSC)NC(=O)C1=C(C=C(C=C1)NC[C@H](CS)N)C2=CC=CC=C2
# Summary of the method: as §1
# alisertib = compound: COc1cc(Nc2ncc3c(n2)-c2ccc(Cl)cc2C(c2c(F)cccc2OC)=NC3)ccc1C(=O)O [alisertib]
# Summary of the method: as §1
# [9] = compound: COc1cc2nc(-c3cc(F)ccc3O)nc(N[C@@H]3CNC[C@H]3C(C)(C)O)c2cc1OC
# Summary of the method: as §1
# gefitinib = compound: COc1cc2ncnc(Nc3ccc(F)c(Cl)c3)c2cc1OCCCN1CCOCC1 [gefitinib]
# Summary of the method: as §1
# UniProt P10124, sequence (P10124 whole entry, looked up): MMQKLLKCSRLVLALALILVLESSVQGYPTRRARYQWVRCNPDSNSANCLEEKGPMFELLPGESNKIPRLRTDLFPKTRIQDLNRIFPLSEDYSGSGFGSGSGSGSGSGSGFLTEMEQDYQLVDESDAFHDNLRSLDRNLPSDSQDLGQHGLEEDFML
# UniProt Q8IX90, sequence (Q8IX90 whole entry, looked up): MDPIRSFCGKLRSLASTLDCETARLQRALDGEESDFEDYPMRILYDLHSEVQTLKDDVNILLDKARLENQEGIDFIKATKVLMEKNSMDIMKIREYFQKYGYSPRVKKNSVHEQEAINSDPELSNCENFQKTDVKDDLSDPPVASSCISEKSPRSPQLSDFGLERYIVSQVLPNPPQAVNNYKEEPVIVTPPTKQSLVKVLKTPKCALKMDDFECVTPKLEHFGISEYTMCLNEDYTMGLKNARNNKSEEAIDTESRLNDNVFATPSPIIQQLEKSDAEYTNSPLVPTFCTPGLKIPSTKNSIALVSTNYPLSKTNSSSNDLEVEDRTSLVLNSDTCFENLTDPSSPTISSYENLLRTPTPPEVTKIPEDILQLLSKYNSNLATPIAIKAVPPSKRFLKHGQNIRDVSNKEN
# UniProt Q15506, sequence (Q15506 whole entry, looked up): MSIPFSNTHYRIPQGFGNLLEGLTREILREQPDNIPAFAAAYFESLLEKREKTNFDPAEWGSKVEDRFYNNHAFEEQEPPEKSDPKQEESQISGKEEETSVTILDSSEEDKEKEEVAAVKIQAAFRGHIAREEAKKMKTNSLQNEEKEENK
# UniProt Q14542, sequence (Q14542 whole entry, looked up): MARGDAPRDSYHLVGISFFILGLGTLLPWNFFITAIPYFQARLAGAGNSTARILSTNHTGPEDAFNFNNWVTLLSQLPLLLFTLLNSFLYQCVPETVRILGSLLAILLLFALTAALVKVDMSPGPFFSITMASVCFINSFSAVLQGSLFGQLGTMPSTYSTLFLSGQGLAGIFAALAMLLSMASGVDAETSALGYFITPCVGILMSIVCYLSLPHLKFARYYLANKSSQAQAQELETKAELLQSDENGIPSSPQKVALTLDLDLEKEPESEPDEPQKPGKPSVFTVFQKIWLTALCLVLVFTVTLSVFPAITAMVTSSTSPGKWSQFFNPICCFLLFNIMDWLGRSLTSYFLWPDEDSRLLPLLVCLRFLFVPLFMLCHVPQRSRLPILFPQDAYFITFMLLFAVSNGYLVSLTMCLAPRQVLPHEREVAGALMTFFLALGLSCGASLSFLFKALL
# UniProt Q01650, sequence (Q01650 whole entry, looked up): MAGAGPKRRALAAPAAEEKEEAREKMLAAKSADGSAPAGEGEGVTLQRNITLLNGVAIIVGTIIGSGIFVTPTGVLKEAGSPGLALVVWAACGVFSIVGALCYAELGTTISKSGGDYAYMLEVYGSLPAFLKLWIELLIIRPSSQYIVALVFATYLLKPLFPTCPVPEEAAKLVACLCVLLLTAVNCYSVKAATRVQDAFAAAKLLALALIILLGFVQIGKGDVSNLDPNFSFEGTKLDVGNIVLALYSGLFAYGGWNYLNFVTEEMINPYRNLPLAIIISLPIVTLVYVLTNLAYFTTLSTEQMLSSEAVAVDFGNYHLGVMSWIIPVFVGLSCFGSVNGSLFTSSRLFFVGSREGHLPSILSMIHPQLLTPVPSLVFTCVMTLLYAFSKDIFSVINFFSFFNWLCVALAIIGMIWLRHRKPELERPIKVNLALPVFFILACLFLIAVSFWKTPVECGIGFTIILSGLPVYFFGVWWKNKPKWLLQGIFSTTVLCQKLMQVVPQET
# UniProt Q8TBC3, sequence (Q8TBC3 whole entry, looked up): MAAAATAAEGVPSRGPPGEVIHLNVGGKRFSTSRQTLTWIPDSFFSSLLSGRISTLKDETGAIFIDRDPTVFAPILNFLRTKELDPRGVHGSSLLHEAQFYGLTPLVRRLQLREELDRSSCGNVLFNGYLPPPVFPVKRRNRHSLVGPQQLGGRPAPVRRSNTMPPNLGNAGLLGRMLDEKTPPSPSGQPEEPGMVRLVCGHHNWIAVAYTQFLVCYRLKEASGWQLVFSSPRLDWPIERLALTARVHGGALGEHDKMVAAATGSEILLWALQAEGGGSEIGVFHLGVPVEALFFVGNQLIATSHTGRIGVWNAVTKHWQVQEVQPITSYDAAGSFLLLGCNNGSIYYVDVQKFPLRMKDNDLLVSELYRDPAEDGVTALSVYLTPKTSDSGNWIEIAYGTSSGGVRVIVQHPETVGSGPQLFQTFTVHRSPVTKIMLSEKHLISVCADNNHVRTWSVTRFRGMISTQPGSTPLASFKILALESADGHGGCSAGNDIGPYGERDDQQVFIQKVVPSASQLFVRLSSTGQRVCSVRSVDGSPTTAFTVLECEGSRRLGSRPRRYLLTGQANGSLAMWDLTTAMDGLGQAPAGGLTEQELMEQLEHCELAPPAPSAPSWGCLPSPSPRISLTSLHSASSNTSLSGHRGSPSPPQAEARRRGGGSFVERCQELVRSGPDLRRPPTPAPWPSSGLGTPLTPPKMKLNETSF
# UniProt Q9Y6J9, sequence (Q9Y6J9 whole entry, looked up): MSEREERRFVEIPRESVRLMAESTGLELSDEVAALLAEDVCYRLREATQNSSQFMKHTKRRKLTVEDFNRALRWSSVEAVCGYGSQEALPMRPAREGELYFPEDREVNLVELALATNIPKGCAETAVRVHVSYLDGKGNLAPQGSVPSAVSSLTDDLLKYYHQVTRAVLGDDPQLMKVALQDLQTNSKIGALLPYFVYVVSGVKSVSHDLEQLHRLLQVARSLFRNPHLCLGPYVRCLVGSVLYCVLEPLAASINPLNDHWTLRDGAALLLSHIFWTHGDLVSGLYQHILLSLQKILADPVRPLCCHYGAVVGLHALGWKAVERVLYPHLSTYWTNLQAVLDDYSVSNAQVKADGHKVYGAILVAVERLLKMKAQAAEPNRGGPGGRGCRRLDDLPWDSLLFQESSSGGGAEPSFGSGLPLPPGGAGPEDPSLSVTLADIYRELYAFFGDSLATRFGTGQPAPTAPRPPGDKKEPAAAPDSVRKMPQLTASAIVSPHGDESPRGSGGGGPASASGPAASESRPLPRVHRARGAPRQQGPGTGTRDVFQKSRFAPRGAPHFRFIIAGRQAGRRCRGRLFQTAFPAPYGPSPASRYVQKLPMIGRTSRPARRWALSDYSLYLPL
# UniProt Q8TCT8, sequence (Q8TCT8 whole entry, looked up): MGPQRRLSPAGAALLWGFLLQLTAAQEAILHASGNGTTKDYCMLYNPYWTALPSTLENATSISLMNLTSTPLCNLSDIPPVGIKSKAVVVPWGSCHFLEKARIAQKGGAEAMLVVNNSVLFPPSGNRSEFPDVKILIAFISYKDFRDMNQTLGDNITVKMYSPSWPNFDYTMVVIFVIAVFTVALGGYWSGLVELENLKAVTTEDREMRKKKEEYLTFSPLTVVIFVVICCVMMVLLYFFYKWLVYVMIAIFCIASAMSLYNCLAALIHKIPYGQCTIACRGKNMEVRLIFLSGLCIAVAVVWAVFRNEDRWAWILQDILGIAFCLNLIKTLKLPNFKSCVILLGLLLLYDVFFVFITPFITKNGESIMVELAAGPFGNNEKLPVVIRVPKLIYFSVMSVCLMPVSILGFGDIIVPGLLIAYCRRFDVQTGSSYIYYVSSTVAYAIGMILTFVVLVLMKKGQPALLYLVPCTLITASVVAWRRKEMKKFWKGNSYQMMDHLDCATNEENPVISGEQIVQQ
# UniProt Q9UPR3, sequence (Q9UPR3 whole entry, looked up): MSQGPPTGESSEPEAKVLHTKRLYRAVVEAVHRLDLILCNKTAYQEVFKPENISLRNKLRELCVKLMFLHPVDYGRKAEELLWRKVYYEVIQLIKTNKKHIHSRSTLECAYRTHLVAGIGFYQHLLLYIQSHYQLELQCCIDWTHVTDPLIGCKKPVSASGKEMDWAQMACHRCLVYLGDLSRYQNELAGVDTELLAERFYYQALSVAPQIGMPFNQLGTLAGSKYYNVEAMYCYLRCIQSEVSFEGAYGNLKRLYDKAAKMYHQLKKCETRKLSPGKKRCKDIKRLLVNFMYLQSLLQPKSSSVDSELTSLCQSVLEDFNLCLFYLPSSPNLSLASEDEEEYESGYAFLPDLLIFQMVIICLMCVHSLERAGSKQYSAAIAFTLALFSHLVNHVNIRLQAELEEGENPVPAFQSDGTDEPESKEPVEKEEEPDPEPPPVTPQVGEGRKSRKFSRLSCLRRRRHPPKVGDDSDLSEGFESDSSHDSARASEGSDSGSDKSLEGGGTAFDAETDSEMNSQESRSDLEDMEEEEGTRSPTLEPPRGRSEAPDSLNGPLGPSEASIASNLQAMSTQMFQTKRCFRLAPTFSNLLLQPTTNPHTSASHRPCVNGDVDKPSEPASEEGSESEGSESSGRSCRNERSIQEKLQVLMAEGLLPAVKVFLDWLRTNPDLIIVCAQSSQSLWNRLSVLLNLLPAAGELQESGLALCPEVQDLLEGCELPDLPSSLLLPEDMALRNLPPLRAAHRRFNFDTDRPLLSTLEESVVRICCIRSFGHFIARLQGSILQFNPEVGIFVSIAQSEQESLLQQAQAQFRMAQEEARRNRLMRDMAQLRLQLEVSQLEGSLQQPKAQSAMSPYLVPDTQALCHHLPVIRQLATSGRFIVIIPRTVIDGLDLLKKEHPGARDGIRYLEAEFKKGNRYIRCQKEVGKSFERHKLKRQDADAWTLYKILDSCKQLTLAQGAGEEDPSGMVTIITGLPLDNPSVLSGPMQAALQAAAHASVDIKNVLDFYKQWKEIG
# UniProt O60225, sequence (O60225 whole entry, looked up): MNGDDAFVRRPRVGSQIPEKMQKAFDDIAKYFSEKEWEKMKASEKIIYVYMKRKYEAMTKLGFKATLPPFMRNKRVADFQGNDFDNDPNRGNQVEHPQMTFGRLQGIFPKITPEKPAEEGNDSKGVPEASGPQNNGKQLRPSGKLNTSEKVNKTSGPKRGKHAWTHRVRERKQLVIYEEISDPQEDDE
# UniProt Q9NZ72, sequence (Q9NZ72 whole entry, looked up): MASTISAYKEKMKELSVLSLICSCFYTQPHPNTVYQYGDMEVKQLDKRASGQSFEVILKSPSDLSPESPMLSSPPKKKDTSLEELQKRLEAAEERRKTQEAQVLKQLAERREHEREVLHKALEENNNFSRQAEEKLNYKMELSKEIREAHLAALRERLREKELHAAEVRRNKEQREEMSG
Target,log2 fold change (vemurafenib),log2 fold change [1],log2 fold change (barasertib),log2 fold change [2],log2 fold change (volasertib),log2 fold change [3],log2 fold change [4],log2 fold change [5],log2 fold change (saracatinib),log2 fold change (sotrastaurin),log2 fold change (alvocidib),log2 fold change (Tubastatin A),log2 fold change [6],log2 fold change (defactinib),log2 fold change [7],log2 fold change (encorafenib),log2 fold change [8],log2 fold change (alisertib),log2 fold change [9],log2 fold change (gefitinib)
TARDBP (UniProt Q13148),0.027,0.016,0.151,0.007,-0.125,0.169,-0.008,-0.069,0.058,-0.032,-0.006,-0.318 (active),-0.044,0,-0.139,0.181,0.137,0.012,-0.004,0.06
SLC19A1 (UniProt P41440),0.028,-0.005,0.059,0.014,0.047,-0.036,-0.203,0.165,0.019,0.025,-0.106,0.047,0.025,0.01,0.037,0.011,-0.018,-0.005,0.039,0.026
SRSF7 (UniProt Q16629),0.012,0.03,-0.057,-0.007,0.012,0.017,-0.034,0.193,-0.008,0.028,-0.2,-0.005,-0.057,-0.06,0.051,0.032,0.049,0.006,0.038,0.067
SRGN (UniProt P10124),0.177,0.093,-0.033,0.059,-0.086,-0.005,-0.022,0.101,0.043,0.069,-0.509 (active),0.027,0.048,0.175,0.065,0.014,-0.055,–,0.026,–
SSX5 isoform 2 (UniProt O60225),0.143,0.062,-0.065,-0.188,0.013,0.031,-0.926 (active),0.049,–,–,-0.096,-0.015,0.038,-0.026,–,-0.082,-0.271,-0.172,-0.002,0.005
SMG5 (UniProt Q9UPR3),0.009,0.048,0.047,0.029,-0.006,0.068,0.038,-0.004,0.05,-0.024,0.086,-0.075,0.014,0.04,-0.037,0.067,0.058,0.04,0.004,0.028
SORBS3 (UniProt O60504),-0.092,0.067,-0.032,0.034,-0.129,-0.05,-0.025,0.004,0.052,-0.011,0,-0.095,0.032,-0.062,0.059,0.02,-0.143,–,0.065,–
SPPL2A (UniProt Q8TCT8),0.312,0.023,0.077,-0.016,0.011,-0.062,-0.196,0.202,–,-0.029,0.013,0.107,0.103,-0.054,–,0.124,-0.063,–,0.099,–
TAF6L (UniProt Q9Y6J9),-0.029,0.035,-0.05,-0.245 (active),-0.007,-0.015,0.018,0.022,0.029,0.05,0.018,-0.109,-0.035,0.001,-0.116,0.096,-0.051,0.006,0.006,-0.046
TARBP1 (UniProt Q13395),0.019,-0.004,0.02,0.025,-0.032,-0.047,-0.053,-0.034,-0.055,0.038,0.009,-0.118,-0.066,-0.034,0.047,0.073,-0.236,0.018,-0.004,0.011
SLC30A9 (UniProt Q6PML9),-0.005,0.024,0.015,0.07,0.018,0.056,-0.534 (active),0.079,0.034,-0.056,0,0.022,0.002,0.064,0.023,0.032,0.05,-0.008,-0.079,-0.01
SPA17 (UniProt Q15506),-0.013,-0.004,0.021,0.005,0.09,0.022,-0.639 (active),0.245,0.004,0.021,-0.208,0.021,–,0.056,0.038,-0.007,-0.032,–,-0.038,–
SLC29A2 (UniProt Q14542),0.003,0.012,0.029,0.049,-0.041,-0.079,-0.729 (active),0.206,-0.004,0.013,-0.134,-0.018,0.187,-0.011,-0.042,0.025,0.007,-0.031,0.008,0.046
SLC7A5 (UniProt Q01650),-0.027,-0.017,-0.038,-0.031,0.06,-0.001,-0.312 (active),0.183,0.056,0.046,-0.142,0.012,-0.047,-0.044,0.046,-0.001,-0.084,-0.002,0.021,0.006
SYK (UniProt P43405),0.184,0.065,0.092,–,0.027,-0.123,-0.644 (active),-0.001,-0.041,0.068,-0.142,-0.015,-0.009,-0.105,0.115,0.01,0.154,–,0.11,-0.004
SKA3 (UniProt Q8IX90),0.047,0.011,-0.062,0.016,0.007,-0.018,-0.027,0.023,0.017,0.028,-0.035,-0.056,0.03,0.035,0.04,0.023,-0.051,0.039,-0.012,0.063
SLC30A6 isoform 2 (UniProt Q6NXT4),-0.098,0.018,0.146,0.105,0.001,-0.03,-0.127,0.063,–,-0.004,0.023,0.126,0.016,0.011,–,0.003,-0.322 (active),0.003,-0.18,-0.005
SOX5 (UniProt P35711),0.141,0.175,0.048,0.176,-0.034,0.049,-0.043,-0.043,0.076,-0.131,0.048,-0.113,-0.219,0.017,0.074,0.034,-0.025,–,-0.104,–
SH3BP2 isoform 4 (UniProt P78314),0.087,-0.017,-0.075,–,-0.052,0.029,-0.04,0.089,0.006,0.02,-0.023,0.026,0.03,-0.054,0.099,–,–,–,0.053,–
SLC22A18 (UniProt Q96BI1),0.026,0.046,-0.059,0.044,0.08,–,0.026,-0.032,–,0.073,-0.035,–,0.052,-0.076,–,0.009,-0.013,–,-0.077,–
SMIM8 (UniProt Q96KF7),0.037,0.048,0.088,-0.003,0.012,0.057,-0.382 (active),0.177,-0.071,-0.027,-0.01,0.034,-0.041,0.034,0.066,0.028,0.078,0.062,0.014,-0.015
STN1 (UniProt Q9H668),0.047,-0.389,0.114,-0.071,-0.068,-0.016,-0.179,0.31,–,-0.025,-0.078,-0.032,0.173,0.016,–,0.024,-0.149,-0.026,-0.562 (active),0.053
SHKBP1 (UniProt Q8TBC3),0.079,-0.017,0.03,-0.038,0.033,-0.058,-0.093,0.103,0.013,0.017,-0.038,-0.018,-0.002,0.115,0.046,-0.05,0.274 (active),0.019,0.001,0.023
STMN3 (UniProt Q9NZ72),-0.123,-0.006,0.098,0.096,0.002,-0.066,–,–,0.053,0.009,–,0.009,0.014,0.023,0.029,-0.015,-0.021,-0.082,-0.012,-0.041
